Records with an inconclusive call do not appear. Activity calls are given as the source filed them. The calls were made as follows: active = hit-call score of the fitted dose curve at least 0.9, where 1 is the maximum; inconclusive = response in the unintended direction; inactive = score below 0.9.

The values that follow come from PubChem BioAssay (EPA / NIEHS).

The nature of the experiment: ACEA_AR_antagonist_AUC_viability: ACEA Biosciences xCELLigence Real-Time Cell Analysis on Androgen Receptor Antagonism for Viability (AID 2283776).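 Also: area under impedance growth curve at 80 h after dosing as viability; hits lower the growth signal relative to DMSO meaning cytotoxicity.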 Here is the method: ACEA_AR_antagonist is a cell-based, single-readout assay that uses 22Rv1, a human prostate cancer cell line, with measurements taken at 80 hours after chemical dosing in a 384-well plate, although TO5 and TO6 (mc0.srcf) used a 96-well plate. Differences in plate size can be ignored given data normalization.ACEA_AR_80hr is one of two assay component(s) measured or calculated from the […] assay. It is designed to make measurements of real-time cell-growth kinetics, a form of growth reporter, as detected with electrical impedance signals by Real-Time Cell Electrode Sensor (RT-CES) technology.Data from the assay component ACEA_AR_antagonist_AUC_viability was analyzed in the positive analysis fitting direction relative to DMSO as the negative control and baseline of activity. Using a type of growth reporter, loss-of-signal activity can be used to understand changes in the viability. Furthermore, this assay endpoint can be referred to as a secondary readout, because this assay has produced multiple assay endpoints where this one serves a viability function. To generalize the intended target to other relatable targets, this assay endpoint is annotated to the cell cycle intended target family, where the subfamily is cytotoxicity.
The xCELLigence system Multi-E-Plate stations were used to measure the time-dependent response to chemicals. Each compound was tested in an eight-point, 1:4 serial dilution series starting at a maximum final concentration of 100 uM. A maximum starting concentration of 0.5% DMSO was present in the 100 uM chemical samples and was diluted along with the test article dilution series. The screen was performed in biological duplicate using two separate, 96-well, E-Plates 96 for each dilution series (n = 2). Positive controls (MG132 and testosterone) and a negative control (assay media) were tested in quadruplicate on each testing plate. Then, 0.5% and 0.125% DMSO were tested in duplicates in each plate to serve as solvent controls for the 2 highest concentrations of testing compounds: 100 uM and 25 uM. Reference compounds were tested with 8 concentrations with 1:5 serial dilutions. All screening was carried out by ACEA Biosciences, Inc. (San Diego, CA). 22Rv1 cells purchased from ATCC were maintained in media supplemented with 10% fetal bovine serum (FBS). Before screening, 22Rv1 cells were preconditioned in assay medium. Cells were then detached and seeded in E-Plates 96 in assay medium. After overnight monitoring of growth once every hour, compounds were added to […] cells and remained in the medium until the end of the experiment. Cellular responses were then recorded once every 5 min for the first 5 h, and once every hour for an additional 100 h.
Take `c1ccc2ncccc2c1`: the molecule was classed as inactive.

With `CC(C)CC(C)O` (stereo not given), the molecule was classed as inactive.

Turning to `CCn1nc(C)c2c1C(=O)NCC(c1ccc(O)cc1)=N2`, the AC50 (commonly the concentration at which the activity in the assay is half-maximal) was 15.1 µM (active).

With `CCCCCCOC(=O)CC(CC(=O)OCCCCCC)(OC(=O)CCC)C(=O)OCCCCCC`, the outcome was inactive.

Regarding `CC(C)c1nnc2ccc(-c3ocnc3-c3cc(F)ccc3F)cn12`, the AC50 was 37.1 µM (active).

Take `NNC(=O)c1ccncc1`: the outcome was inactive.

Turning to `c1ccc(C(O[C@@H]2CCCN(CCc3ccc4c(c3)OCO4)C2)c2ccccc2)cc1`, the AC50 is 58.3 µM (active).

As to `CNC(C)=O`, the outcome was inactive.

As to `CCc1cccc(CC)c1N`, the AC50 is 9.94 µM (active).

For `OC(CCl)CCl`, the outcome was inactive.

Regarding `CC[C@H](C)C(=O)O[C@H]1C[C@H](O)C=C2C=C[C@H](C)[C@H](CC[C@@H](O)C[C@@H](O)CC(=O)O)[C@H]21`, the call was inactive.

As to `Cc1cccc(O)c1C`, the result was inactive.

Consider `OCc1ccccc1`, for which the outcome was inactive.

Regarding `CCCCCCCCCCCCCCO`, the AC50 is 50 µM (active).

Take `CCCc1ccccc1`: the result was inactive.

As to `OCCNCCO`, the result was inactive.

Regarding `O=S1(=O)CCCO1`, the call was inactive.

On to `Cc1nccn1-c1ccc(Sc2cccc(C3(C(N)=O)CCOCC3)c2)cc1`, for which the AC50 was 24 µM (active).

In the case of `CC(=O)c1ccccc1`, the molecule was classed as inactive.

Consider `CCc1ccc(O)c(C(C)(C)C)c1`, for which the half-maximal activity concentration (AC50) was 70.5 µM (active).

As to `C=CCc1cc(S(=O)(=O)c2ccc(O)c(CC=C)c2)ccc1O`, the AC50 was 24.5 µM (active).

As to `CCCC(CCC)C(=O)O`, the AC50 is 50 µM (active).

As for `OC[C@H]1O[C@@H]2O[C@H]3[C@H](O)[C@@H](O)[C@@H](O[C@H]4[C@H](O)[C@@H](O)[C@@H](O[C@H]5[C@H](O)[C@@H](O)[C@@H](O[C@H]6[C@H](O)[C@@H](O)[C@@H](O[C@H]7[C@H](O)[C@@H](O)[C@@H](O[C@H]1[C@H](O)[C@H]2O)O[C@@H]7CO)O[C@@H]6CO)O[C@@H]5CO)O[C@@H]4CO)O[C@@H]3CO`, the molecule was classed as inactive.

For the molecule `CCOC(N)=O`, the call was inactive.

Turning to `c1ccc2c(c1)-c1cccc3c1c-2cc1ccccc13`, the AC50 is 4.1 µM (active).

`OC(Cn1cncn1)(Cn1cncn1)c1ccc(F)cc1F`: the outcome was inactive.

Regarding `Cc1ncc([C@@H](CCCCCCc2ccc3c(n2)NCCC3)CC(=O)O)cn1`, the AC50 is 0.00579 µM (active).

For `CCCOc1ccc(S(=O)(=O)N2CCN(CC)CC2)cc1-c1nc2c(CC)n(Cc3ccccn3)nc2c(=O)[nH]1`, the molecule was called inactive.

Turning to `OC[C@H]1O[C@@](CO)(O[C@H]2O[C@H](CO)[C@@H](O)[C@H](O)[C@H]2O)[C@@H](O)[C@@H]1O`, the result was inactive.

Regarding `COc1cc(C(C)C)c2c(c1)S(=O)(=O)N(COc1cc(=O)n3cccc(OCCN4CCCCC4)c3n1)C2=O`, the AC50 is 16.8 µM (active).

Regarding `O=C(O)c1cccc(C(=O)O)c1`, the molecule was classed as inactive.

On to `CCN(CC)C(=S)SSC(=S)N(CC)CC`, for which the AC50 is 26 µM (active).

As for `c1ccc2cc3ccccc3cc2c1`, the result was inactive.

Take `Cn1cc[nH]c1=S`: the molecule was called inactive.

Take `O=C(O)c1cccc(C[C@@H]2COc3ccc(OCc4nc5cc(F)ccc5s4)cc3[C@@H]2O)c1`: the molecule was called inactive.

For `O=C(O)CO`, the molecule was classed as inactive.

`COS(C)(=O)=O`: the molecule was called inactive.

With `CCOc1ccc2[nH]cc(C(=O)NCc3ccccc3)c(=O)c2n1`, the AC50 was 35.9 µM (active).

As to `COc1cc2c(c(OC)c1OC)-c1ccc(OC)c(=O)cc1[C@@H](NC(C)=O)CC2`, the AC50 is 0.00231 µM (active).

For `NC(N)=O`, the molecule was called inactive.
